According to PubChem BioAssay AID1159580 (chemical genetic matrix, 2015):
Among all 5,500 compounds or so, about 2,000 (36%) were called active. Another 18% or so got no clear call; they are omitted. Rule as the data show it: active = normalized growth mostly below about 0.91 (no sharp cut-off); inconclusive = no clear call, values can overlap the other calls; inactive = mostly above about 0.92. The list shows a part of the results.

Assay: chemical genetic growth profiling, strain panel (AID 1159580);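 also: tested at 20 µM; growth read once vehicle control cultures reached saturation at 30 °C; 1 = growth at the plate median or of vehicle wells; lower values mean less growth of the strain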
Conditions: S. cerevisiae deletion strains, growth OD

Measured: normalized growth

COc1cc2occ(-c3ccccc3)c(=O)c2c(OC)c1C
active: locus YDL192W, strain arf1, active compounds read low 0.903 | locus YDR137W, strain rgp1, active compounds read low 0.765 | locus YDR318W, strain mcm21, active compounds read low 0.891 | locus YDR392W, strain spt3, active compounds read low 0.707 | locus YDR502C, strain sam2, active compounds read low 0.919 | locus YER167W, strain BCK2, active compounds read low 0.881 | locus YGL086W, strain mad1, active compounds read low 0.901 | locus YGR252W, strain gcn5, active compounds read low 0.707 | locus YHR079C, strain IRE1 (second series), active compounds read low 0.911 | locus YHR200W, strain rpn10, active compounds read low 0.905
inactive: locus YAL013W, strain DEP1, active compounds read low 0.947 | locus YAL021C, strain ccr4, active compounds read low 0.996 | locus YAL026C, strain drs2, active compounds read low 0.96 | locus YAL030W, strain snc1, active compounds read low 0.967 | locus YBL061C, strain skt5, active compounds read low 0.985 | locus YBR009C, strain hhf1, active compounds read low 0.978 | locus YBR021W, strain FUR4, active compounds read low 0.923 | locus YBR023C, strain chs3, active compounds read low 0.966 | locus YBR171W, strain sec66, active compounds read low 0.965 | locus YBR229C, strain ROT2, active compounds read low 0.959 | locus YBR231C, strain swc5, active compounds read low 0.966 | locus YBR279W, strain paf1, active compounds read low 0.992 | locus YCL011C, strain gbp2, active compounds read low 0.973 | locus YCL016C, strain dcc1, active compounds read low 0.968 | locus YCL029C, strain bik1, active compounds read low 0.933 | locus YCL061C, strain MRC1, active compounds read low 0.973 | locus YCL069W, strain vba3, active compounds read low 0.975 | locus YCR088W, strain abp1, active compounds read low 0.972 | locus YDL005C, strain med2, active compounds read low 1.02 | locus YDL035C, strain GPR1, active compounds read low 0.915 | locus YDL040C, strain nat1, active compounds read low 0.973 | locus YDL074C, strain BRE1, active compounds read low 0.817 | locus YDL101C, strain DUN1, active compounds read low 0.953 | locus YDL134C, strain PPH21, active compounds read low 0.963 | locus YDL185W, strain tfp1, active compounds read low 0.945 | locus YDR001C, strain nth1, active compounds read low 0.967 | locus YDR069C, strain doa4, active compounds read low 0.995 | locus YDR101C, strain arx1, active compounds read low 0.934 | locus YDR150W, strain NUM1, active compounds read low 0.963 | locus YDR159W, strain sac3, active compounds read low 0.98 | locus YDR162C, strain NBP2, active compounds read low 0.875 | locus YDR195W, strain ref2 1.1 | locus YDR297W, strain sur2, active compounds read low 0.974 | locus YDR334W, strain swr1, active compounds read low 0.968 | locus YDR335W, strain msn5, active compounds read low 0.991 | locus YDR388W, active compounds read low 0.935 | locus YEL003W, strain gim4, active compounds read low 0.978 | locus YEL037C, strain rad23, active compounds read low 0.977 | locus YEL061C, strain CIN8 (second series), active compounds read low 0.978 | locus YEL061C, strain CIN8, active compounds read low 0.968 | locus YER015W, strain faa2, active compounds read low 0.981 | locus YER016W, strain bim1, active compounds read low 0.97 | locus YER110C, active compounds read low 0.938 | locus YER111C, strain swi4, active compounds read low 1 | locus YER155C, strain BEM2 (second series), active compounds read low 0.886 | locus YER155C, strain BEM2, active compounds read low 0.961 | locus YFR010W, strain ubp6, active compounds read low 0.991 | locus YGL078C, strain dbp3, active compounds read low 0.975 | locus YGL167C, strain pmr1, active compounds read low 0.965 | locus YGL173C, strain kem1, active compounds read low 0.983 | locus YGL227W, strain vid30, active compounds read low 0.989 | locus YGL240W, strain doc1, active compounds read low 0.944 | locus YGL248W, strain PDE1, active compounds read low 0.961 | locus YGL253W, strain hxk2, active compounds read low 0.971 | locus YGR078C, strain PAC10, active compounds read low 0.932 | locus YGR135W, strain pre9, active compounds read low 0.918 | locus YGR229C, strain SMI1, active compounds read low 0.813 | locus YHR013C, strain ard1, active compounds read low 0.976 | locus YHR027C, strain rpn1, active compounds read low 0.989 | locus YHR030C, strain SLT2, active compounds read low 0.948 | locus YHR094C, strain hxt1, active compounds read low 0.956 | locus YHR129C, strain ARP1, active compounds read low 0.949 | locus YHR142W, strain chs7, active compounds read low 0.917 | locus YIL066C, strain RNR3, active compounds read low 0.874 | locus YIL073C, strain SPO22, active compounds read low 0.818 | locus YIL125W, strain kgd1, active compounds read low 0.955 | locus YIR030C, strain dcg1, active compounds read low 0.937 | locus YJL092W, strain hpr5, active compounds read low 0.977 | locus YJL095W, strain BCK1 (second series), active compounds read low 0.975 | locus YJL095W, strain BCK1, active compounds read low 0.847 | locus YJL115W, strain asf1, active compounds read low 0.998 | locus YJL129C, strain trk1, active compounds read low 0.891 | locus YJL134W, strain LCB3, active compounds read low 0.965 | locus YJL154C, strain vps35, active compounds read low 0.99 | locus YJL164C, strain tpk1, active compounds read low 0.937 | locus YJL166W, strain qcr8, active compounds read low 0.975 | locus YJL168C, strain set2, active compounds read low 0.946 | locus YJL187C, strain SWE1 (second series), active compounds read low 0.934 | locus YJL187C, strain SWE1, active compounds read low 0.976
